# Only some compounds are listed: those with a hit (about 1.7% of all), similar ones and a draw of the others.
# p53ts 39C kill: kills p53ts cells at the nonpermissive temperature | actives 1.5% (n = 130,000) | H1299-p53A138V viability at 39C, ATP luminescence, 24 h | AID 902 | Potency, µM (highest dose often 46.1 µM), inactives show top-dose activity change, negative = cell killing, actives largely listed as cytotoxic; also: % is scaled to controls: 0 for no effect and ±100 for the full control effect; nearly all actives have a fitted effect of over 55% in size
# IkB sig inh: IkB pathway inhibition in ABC-DLBCL cells; ABC-DLBCL IkBa-CBG/CBR dual luciferase ratio, 4 h; response scale: scaled: untreated 0%, proteasome inhibitor 100%; Potency, µM (titrated, usually from 57.1 µM), for inactives: at the top dose IkBa stabilization activation; actives 0.04% (n = 110,000); active = well fitted curve in the direction sought with a large enough effect in the signal ratio, not every such curve was filed as active; inconclusive = small, poorly fitted or top-dose-only effect, or a change in a side signal; the % refers to the signal ratio;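 also: the direction sought is a rising ratio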
#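 In this assay, an IκBα–CBG68 fusion accumulates when IKK-driven degradation is blocked; native CBR normalizes for cell number. OCI-Ly3 cells were treated 4 h with compound and doxycycline, then green and red light read after Chroma-Glo addition.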
# p53ts 32C tox: p53ts cell cytotoxicity, permissive temperature | actives 0.93% (n = 130,000) | H1299-p53A138V at 32C, ATP luminescence viability, 24 h | AID 924 | Potency, µM (highest dose often 46.1 µM), without a hit: at the highest dose activity change, negative = cytotoxicity, most hits filed as cytotoxic;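 also: 0% = DMSO and -100% = full killing by reference compound; nearly all actives have a fitted effect of over 55% in size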
#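 H1299-p53 A138V cells (temperature-sensitive p53) exposed 24 h to up to 46 uM compound at 32C, where p53 is wild-type in conformation. Viability read as ATP luminescence and normalised to DMSO and 100 uM tamoxifen. AC50 fitted with the Hill equation.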
# Peg3 imprint: genomic imprint erasure induction. Potency, µM (doses to about 60.7 µM), without a hit: at the top dose activity change, positive = activation, usual class: activators. mouse ES Peg3-LacZ reporter, beta-gal luminescence, 40 h. AID 1948. actives 0.02% (n = 110,000)
#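 Each well holds 300 Peg3LacZ-Neo (maternal) female ES cells incubated 40 h at 37C, 5% CO2. LacZ is measured by BetaGlo luminescence, with AC50 and maximum efficacy derived from dose-response curves.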
# * = called active by the depositor; ? = inconclusive; . = no result given; ! = a repeat was not active; [ ] = dose if it differs, or a comment. Unless noted, calls follow the shape of the dose curve; as a rule, active = well fitted curve in the direction sought with a large enough effect; inconclusive = small, poorly fitted or top-dose-only effect, or another doubt; inactive = no such curve, though single readings can be large; an effect the other way counts as inactive or inconclusive. Potency is read from the fitted curve at half-maximal effect.
SMILES,p53ts 39C kill,IkB sig inh,p53ts 32C tox,Peg3 imprint
COC(=O)c1ccc(OCC2c3cc(OC)c(OC)cc3CCN2C(=O)Cc2ccccc2)cc1 (centres undefined),-16.8%,0.1%,0.2%,9.7%[10.9 µM]
CC1=CC(=O)c2ccccc2C1=O,?,?,25.1µM*,-8.1%
N#Cc1cc2c(nc1SCC(=O)Nc1nccs1)CCCCC2,?,0.1%,?,-12.4%
Clc1ccccc1C(c1ccccc1)(c1ccccc1)n1ccnc1,25.1µM*!,2.8%[25.6 µM],35.0%[20.6 µM],-20.7%
CC(C)(C)c1ccc(Cn2nnc3c(=O)[nH]c(C4CCN(C(=O)Cc5cccs5)CC4)nc32)cc1,15.8µM*,?,?,-21.1%
Cc1ccccc1NC(=O)Cn1c(=O)n(CCCCCC(=O)NCc2ccccc2Cl)c(=O)c2sccc21,-21.8%,21.9%,-27.2%,14.7%[10.9 µM]
Cc1[nH]n2c(=O)cc(C(C)C)nc2c1-c1ccccc1,12.6µM*,-3.9%,-29.3%,4.5%
Cc1cc(C(=O)Nc2ccc3c(c2)OCCO3)co1,15.8µM*,.,10µM*,.
Cc1ccc(-n2ncc3c(NCCO)ncnc32)cc1Cl,15.8µM*,?,-15.3%,19.3%[10.9 µM]
Cc1cc(C(=O)Nc2ccc3c(c2)OCO3)cs1,10µM*,0.5%,12.6µM*,-71.4%
Cc1csc(SCC(=O)c2cc(C)n(Cc3cccs3)c2C)n1,12.6µM*,?,12.6µM*,-33.7%
Cn1c(=O)c2c(-c3ccccc3)n3c(c2n(C)c1=O)C(c1ccccc1[N+](=O)[O-])Nc1ccccc1-3 (centres undefined),-13.6%,?,1.3%,-13.1%[10.9 µM]
Cn1c(C(=O)Nc2ccc3c(c2)OCCO3)cc2sccc21,12.6µM*,?,12.6µM*,-72.6%
CCOc1ccc(C(=O)c2cn(CC(=O)Nc3ccc(C)c(Cl)c3)c3ccc(OCC)cc3c2=O)cc1,16.1%,?,0.3%,-14.9%[10.9 µM]
c1ccc2cc(OCc3nc4ccccc4[nH]3)ccc2c1,12.6µM*,.,10µM*,.
COc1ccc(NC2=Nc3ccccc3CC2)cc1,-21.8%,?,-11.6%,-83.6%
O=C1O/C(=C/Br)CCC1c1cccc2ccccc12 (centres undefined),.,.,.,-31.6%
Cc1nc(NC2CCCCC2)c2nc(-c3ccccc3)n(CCN3CCCC3)c2n1,-18.4%,.,-15.5%,-9.7%
COc1cccc(-c2nnc(-c3ccc(C)o3)o2)c1,11.2µM*,.,12.6µM*,.
CCc1ccccc1NC(=O)c1cc(-c2ccc(Cl)s2)nc2ccccc12,10µM*,?,?,-2.5%[10.9 µM]
Cc1ccc(S(=O)(=O)NCC(Nc2cccc(Cl)c2)c2ccccc2)cc1 (centres undefined),15.8µM*,?,?,-16.2%[10.9 µM]
O=C(Nc1nc2ccccc2[nH]1)c1ccccc1F,1.58µM*,?,1.26µM*,-94.7%
O=C(c1cc2ccc3cccnc3c2[nH]1)N1CCCCC1,0.631µM*,?,1.58µM*,-79.2%[10.9 µM]
CCc1ccc(Nc2nc3c(S(=O)(=O)c4cccc(Cl)c4)nnn3c3ccsc23)cc1,-10.4%,-1.2%,0.3%,-11.5%[10.9 µM]
Cc1[nH]n2c(=O)cc(C(C)(C)C)nc2c1-c1ccccc1,?,6.1%,-17.5%,-26.3%
SMILES,p53ts 39C kill,IkB sig inh,p53ts 32C tox,Peg3 imprint
CC1CCN(c2nc(-c3ccc(C(C)(C)C)cc3)nc3ccccc23)CC1,10µM*,-1.3%,15.8µM*,-15.6%[10.9 µM]
COc1ccc(C(=O)Nc2noc3ccccc23)cc1,6.31µM*,?,3.16µM*,-52.9%[10.9 µM]
Oc1cccc(/C=N/c2c(-c3ccco3)nc3ccccn23)c1,12.6µM*,.,?,.
Cc1cc(C)n(-c2ccc(C(=O)Nc3ccc4c(c3)OCCO4)cc2)n1,?,?,?,-14.2%
CCC(=O)N1CCc2cc(S(=O)(=O)CCC(=O)N3CCN(c4cccc(C)c4C)CC3)ccc21,25.1%,-0.6%,-1.4%,-5.0%[10.9 µM]
c1ccc(-c2noc(-c3cccc4ccccc34)n2)nc1,?,?,?,-76.8%
O=C(CSc1nc2c([nH]c3ccccc32)c(=O)n1-c1ccc(Cl)cc1)N1CCCC1,-20.6%,1.4%,9.4%,-3.8%[10.9 µM]
CCOc1ccc2c(ccc(/C=C\c3cc(C)c4cccnc4c3O)[n+]2C)c1,-27.6%[9.22 µM],?,-17.3%[9.22 µM],-25.6%[10.9 µM]
CCc1ccc(NC(=O)CSc2nnc3[nH]c(=O)cc(-c4ccccc4)n23)cc1,6.31µM*,3.4%,2.3%,7.2%[10.9 µM]
CCCCN(CCCC)S(=O)(=O)c1ccc(C(=O)Nc2nnc(CSC)o2)cc1,15.8µM*,-0.3%,-20.0%,-23.8%
Cc1ccsc1CCN1C(=O)N(c2ccccc2)C(=O)C1CC(=O)Nc1ccc(Cl)cc1 (centres undefined),-13.9%,?,-18.9%,-7.5%[10.9 µM]
Cc1cc(C)cc(Nc2cc(C(=O)NCCCN(C)C3CCCCC3)c3ccccc3n2)c1,7.94µM*,?,?,-11.4%[10.9 µM]
COc1cccc(OCc2nc3ccccc3[nH]2)c1,?,?,15.8µM*,-86.5%
O=C(Nc1cccnc1)Nc1ccc(F)c(Cl)c1,-24.6%,-2.8%,?,-17.9%
O=C(/C=C\Nc1ccccn1)c1ccccc1,?,?,10µM*,-83.3%
O=C1CC(c2ccc3c(c2)OCO3)Sc2nc3ccccc3n21 (centres undefined),12.6µM*,?,12.6µM*,-30.6%
COc1cccc(CNS(=O)(=O)c2cnc(N)nc2)c1,-14.0%,0.8%,2.5%,11.0%[10.9 µM]
CCOC(=O)C1CCN(C(=O)c2cc3ccc4cccnc4c3[nH]2)CC1,-24.1%,?,-3.8%,-21.5%[10.9 µM]
Cc1nnc(SCc2cnc(-c3ccc(C(C)C)cc3)s2)n1C,2µM*,-0.6%,1.58µM*,-14.3%
CCc1nn(CC(=O)N2CCN(c3cccc(C(F)(F)F)c3)CC2)c(=O)c2cccn12,?,1.4%,-7.6%,-35.5%[10.9 µM]
COc1ccc(NC(=O)c2cc3ccccc3o2)cc1,15.8µM*,?,15.8µM*,-40.7%
CCc1ccc(C(=O)c2cn(CC(=O)Nc3ccc4c(c3)OCO4)c3ccc(CC)cc3c2=O)cc1,12.6µM*,-0.1%,?,-26.9%[10.9 µM]
Nc1cccc(-c2nc3ccccc3[nH]2)c1,?,7.8%,?,-79.9%
Cc1ccc(CNC(=O)c2cccc(NC(=O)N3CCSc4ncccc43)c2)cc1,6.2%,?,14.0%,-11.3%[10.9 µM]
CCCCCCCC[N+](CCCCCCCC)(CCCCCCCC)CCCCCCCC,15.8µM*,?,?,-17.1%
O=C(O)C1CCCN1S(=O)(=O)c1cccc2cccnc12 (centres undefined),3.1%,4.2%,0.3%,-3.6%
